In PubChem BioAssay:
Activity calls are given as the source filed them.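 How the source made its calls: active means viability at or under a set limit in both replicates, limit being median viability minus 3 SD (cut at about 48% in these data, passing the limit was not always enough); inconclusive means at or under the limit in just one replicate; inactive means at or above the limit in both replicates.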 Square brackets hold non-standard residues; d marks the D form. Peptide text beside a SMILES is read from it. * marks the point of attachment. ξ: configuration not given here. Cbz = O=C(OCc1ccccc1)*; ξK = NCCCCC(N)C(=O)O

Assay: H69AR cell proliferation blockers – human, duplicate replicates, primary screen (AID 580);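 further: 100% = mean luminescence of untreated wells and 0% = no signal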
Conditions: H69AR lung tumor cells viability, ATP luminescence, 72 h; at 10 µM; active compounds read low
With `COC(=O)c1ccccc1NC(=O)CSc1nc2c(c(=O)n(C)c(=O)n2C)n1C` the viability was 97% (inactive).
With `CCCCOc1cccc(NC(=O)CSc2nccn2C)c1` the viability was 85.3% (inactive).
With `Cc1ccc(Nc2cc(-n3nc(C)cc3C)ncn2)cc1` the viability was 74.8% (inactive).
With `COc1ccc(-n2c(SCC#N)nc3ccccc3c2=O)cc1` the viability was 96.4% (inactive).
With `COc1cc2c(C)nc(C)c(C#N)c2cc1OC` the viability was 86.6% (inactive).
For `CC1=C(C(=O)OCc2ccccc2)C(c2ccc(C)o2)C2=C(CCCC2=O)N1` (stereo not given), the viability was 103% (inactive).
In the case of `C=CCNC(=O)c1cc(-c2ccccc2O)on1`, the viability is reported as 86.7% (inactive).
For `Cc1cc(NC(=O)CSc2nc3ccsc3c(=O)n2NC(=O)c2ccccc2)no1`, the viability was 97.1% (inactive).
For `O=C(NCc1ccco1)c1cnn2c(C(F)(F)F)cc(-c3ccco3)nc12`, the viability was 71.8% (inactive).
With `Cc1ccc(-c2nnc3ccc(SCC(=O)NCc4ccco4)nn23)cc1` the viability was 93.2% (inactive).
In the case of `CCCc1cc(C(N)=O)c(NC(=O)c2ccco2)s1`, the viability is reported as 87.3% (inactive).
With `COc1ccc(CCNC(=O)c2ccncc2)cc1OC` the viability was 97.5% (inactive).
With `CCOC(=O)c1nnc(-c2ccccc2)o1` the viability was 88.1% (inactive).
For `Cc1ccc(S(=O)(=O)N2CCCC(C(=O)NC3=NCCS3)C2)cc1` (stereo not given), the viability was 91.8% (inactive).
In the case of `O=C1CCCC2=C1C(c1ccsc1)CC(=O)N2c1ccccc1` (stereo not given), the viability is reported as 92.4% (inactive).
For `Cc1csc2nc(CSc3nc4ccccc4o3)c(Br)n12`, the viability was 83% (inactive).
With `CC(NC(=O)c1ccccc1NC(=O)c1ccco1)C(=O)O` (stereo not given) the viability was 86.7% (inactive).
With `CCC(=O)Nc1cc2nn(-c3ccccc3)nc2cc1Cl` the viability was 68.2% (inactive).
With `O=C(NC1CCCCC1)n1c(=O)oc2ccc(Cl)cc21` the viability was 94.2% (inactive).
For `COc1ccc(OC)c(-c2nnc(SCC(=O)NC3CCCCC3)o2)c1`, the viability was 98.5% (inactive).
In the case of `O=C(O)CCCc1nc(-c2ccccc2)no1`, the viability is reported as 97% (inactive).
For `COCCn1c(SCC(=O)Nc2cccc(OC)c2)nnc1-c1ccc(Cl)cc1`, the viability was 84.1% (inactive).
With `CCN1C(=O)Cc2cc(S(=O)(=O)N3CCOCC3)ccc21` the viability was 98% (inactive).
For `O=C(Nc1cc(Cl)ccc1Cl)c1noc2c1CCCC2`, the viability was 83.5% (inactive).
With `CCCCn1c(SCC(=O)Nc2ccc(OC)cc2)nc2ccc(N3CCOCC3)cc2c1=O` the viability was 89.6% (inactive).
For `Cc1ccc(C(=O)N2CCN(C(=O)c3ccc(C)c(C)c3)C(C)C2)cc1C` (stereo not given), the viability was 82.2% (inactive).
In the case of `COc1ccc(C2CC(c3ccccc3)Nc3nc(NC(=O)c4cccs4)nn32)cc1` (stereo not given), the viability is reported as 88.3% (inactive).
For `CC1(CC(=O)O)C(=O)N=C2C=CC=CN21` (stereo not given), the viability was 89.4% (inactive).
In the case of `COC(=O)C(CCCCNC(=O)OCc1ccccc1)NC(=O)CN` (stereo not given) (H-Gly-[ξK](Cbz)-OMe), the viability is reported as 100% (inactive).
For `Fc1ccc(C(c2nnnn2Cc2ccco2)N2CCN(C3CCCCC3)CC2)cc1` (stereo not given), the viability was 94.1% (inactive).
For `COc1ccccc1-c1cn[nH]c(=S)n1`, the viability was 96.1% (inactive).
With `CCOC(=O)C1CCCN(C(=O)c2ccc(CS(=O)(=O)Cc3ccccc3C)o2)C1` (stereo not given) the viability was 96.2% (inactive).
For `O=c1c2[nH]c3ccccc3c2ncn1CCCn1ccnc1`, the viability was 96.8% (inactive).
In the case of `COc1ccc(S(=O)(=O)N2CCN(C3CCCCCCC3)CC2)cc1`, the viability is reported as 93.9% (inactive).
With `O=C(CCn1c(=S)[nH]c2ccccc2c1=O)NCC1CCCO1` (stereo not given) the viability was 98.2% (inactive).
With `CCC(=O)Nc1ccc(NC(=O)c2cccc(OC)c2)nc1` the viability was 97.8% (inactive).
In the case of `CN(Cc1ccccc1)C(=O)c1ccc2c(c1)OCO2`, the viability is reported as 108% (inactive).
With `O=C(O)CC1SC(=Nc2cccc(C(F)(F)F)c2)NC1=O` (stereo not given) the viability was 103% (inactive).
For `CCOC(=O)C1=C(C)N=c2s/c(=C\c3cccn3C)c(=O)n2C1c1cccc(OC)c1OC` (stereo not given), the viability was 87.4% (inactive).
For `CC(=O)c1cccc(NC(=O)N2CCCc3ccccc32)c1`, the viability was 93.6% (inactive).
